Test results as given in PubChem BioAssay (Tox21).
Inconclusive results are not listed. Where a call stands in place of a potency, no number is given. Active and inactive are the calls of the source. The call rests on the fitted dose curve; in most records, active means well fitted activation curve with a large enough effect in the repeat runs; inconclusive means weak or mixed curves; inactive means flat fitted curve, though single readings scatter.

Assay: A CellTox Green Cytotoxicity Assay to monitor cytotoxicity in HEK293 cells - 32 hour (AID 1224881); further: nearly all actives have a fitted effect of over 40% in size
Details: CellTox Green fluorescence; series mostly up to 76.8 µM
From the text: National Center for Advancing Translational Sciences [NCATS]
NIH Chemical Genomics Center [NCGC]
U.S. Environmental Protection Agency [EPA]
National Institutes of Environmental Health Sciences [NIEHS]
National Toxicology Program [NTP]
Cell-based models are critical for drug discovery. Determining the natural cytotoxic effects resulting from test compounds is an essential research activity. A CellTox Green Cytotoxicity Assay to monitor cytotoxicity in real time of continues cell culture during 40 hours of the compound treatment was used to screen Tox21 10K library compounds in Hek293 cells. CellTox Green Cytotoxicity Assay is a nonlytic, homogeneous, biofluorescent method to measure cytotoxicity in cell culture after experimental manipulation. The assay system uses a proprietary asymmetric cyanine dye that is excluded from viable cells but preferentially stains the dead cell's DNA. […] Viable cells produce no appreciable increases in fluorescence. Therefore, the fluorescence signal produced by the binding interaction with dead cell DNA is proportional to cytotoxicity.
The mixture of Hek293 cell suspension and reagents were dispensed at 600cells/6 ul/well in 1536-well tissue culture treated black solid bottom plates using a Multidrop dispenser. After the assay plates were incubated at a 37 C/5% CO2 incubator for 5 hours, 23 nL of compounds dissolved in DMSO, positive and negative controls was transferred to the assay plate by a pintool work station. The plates were incubated at 37 C for 40 hours. The fluorescence intensity were measured at 0h, 8h, 16h, 24h, 32h and 40h time points using ViewLux plate reader during compound treatment.
For `O=S(=O)(O)c1cc(O)c2ccc(Nc3ccccc3)cc2c1`, the Potency was “inactive”. In the case of `CO[C@@H]1[C@@H](OC(N)=O)[C@@H](O)[C@H](Oc2ccc3c(O)c(NC(=O)c4ccc(O)c(CC=C(C)C)c4)c(=O)oc3c2C)OC1(C)C`, the Potency is reported as “inactive”. For `Nc1ncnc(Nc2ccccc2)n1`, the Potency was “inactive”. For `CCCCCCCCC1CCC(=O)O1` (stereo not given), the Potency was “inactive”. For `COCCOCCOCCOCCOCCO`, the Potency was “inactive”. In the case of `CCCCCCN`, the Potency is reported as “inactive”. In the case of `CCC(CC)CO`, the Potency is reported as “inactive”. In the case of `CC(C)(C)OC(=O)c1ccc(O)cc1`, the Potency is reported as “inactive”. In the case of `CC(CN)CC(C)(C)CCN` (stereo not given), the Potency is reported as “inactive”. In the case of `CCCCNc1ccc(C(=O)OCCN(C)C)cc1`, the Potency is reported as “inactive”. With `COCCOC(=O)C1=C(C)NC(C)=C(C(=O)OC(C)C)C1c1cccc([N+](=O)[O-])c1` (stereo not given) the Potency was “inactive”. In the case of `C=C(C)C(=O)OCCOP(=O)(O)OCCOC(=O)C(=C)C`, the Potency is reported as “inactive”. For `O=C(OCC1(COC(=O)c2cccnc2)CCCC(COC(=O)c2cccnc2)(COC(=O)c2cccnc2)C1O)c1cccnc1`, the Potency was “inactive”. In the case of `CC(CO)c1ccccc1` (stereo not given), the Potency is reported as “inactive”. For `CCCCCCOc1ccccc1C(N)=O`, the Potency was “inactive”. With `FC(F)(F)c1ccccc1-n1ccnc1` the Potency was “inactive”. With `N[C@@H](CCC(=O)N[C@@H](CS)C(=O)NCC(=O)O)C(=O)O` the cytotoxicity increase was 2.25% [at 15.8 µM] (inactive). With `CCCCCCCCCC(C)=O` the Potency was “inactive”. In the case of `COc1ccc(Br)c(C)c1`, the Potency is reported as “inactive”. With `CC1COc2ccccc2N1` (stereo not given) the Potency was “inactive”. For `Nc1nnc(-c2cccc(Cl)c2Cl)c(N)n1`, the Potency was “inactive”. In the case of `CCCCCCOC(=O)CC`, the Potency is reported as “inactive”. In the case of `CCOc1cc(NC(C)=O)ccc1C(=O)OC`, the Potency is reported as “inactive”. In the case of `CCN(CC)CC(=O)Nc1c(C)cccc1C`, the Potency is reported as “inactive”. For `O=C(OCC(O)CO)c1ccccc1Nc1ccnc2c(C(F)(F)F)cccc12` (stereo not given), the Potency was “inactive”. For `O=C1c2cccc3c2[C@H](CCC3)CN1[C@@H]1CN2CCC1CC2`, the Potency was “inactive”. In the case of `CCCCC(CC)COCCO` (stereo not given), the Potency is reported as “inactive”. For `O=P(O)(O)OP(=O)(O)O`, the Potency was “inactive”. For `O=C(NCCc1c[nH]c2ccccc12)c1cccnc1`, the Potency was “inactive”. For `CC(=O)N[C@@H](CCC(=O)O)C(=O)O`, the Potency was “inactive”. With `CC1(CO)CN(c2ccccc2)NC1=O` (stereo not given) the Potency was “inactive”. For `COC(=O)c1ccccc1C(=O)c1ccc(OCCN2CCCCC2)cc1`, the Potency was “inactive”. With `Oc1cn2c(n1)Nc1ccc(Cl)c(Cl)c1C2` the cytotoxicity increase was -4.2% [at 15.8 µM] (inactive). With `CN=C(NC#N)Nc1ccc(C2=NNC(=O)CC2C)cc1` (stereo not given) the Potency was “inactive”. In the case of `OCCN(CCO)c1cccc(Cl)c1`, the Potency is reported as “inactive”. For `COc1ccc(OC)c(Cl)c1`, the Potency was “inactive”. With `C=Cc1ccccn1` the Potency was “inactive”. With `CCOCCOC(=O)/C=C/c1ccc(OC)cc1` the Potency was “inactive”. With `CNC(=O)[C@H]1O[C@@H](n2cnc3c(NCc4cc(Cl)ccc4OCc4cc(C)no4)ncnc32)[C@H](O)[C@@H]1N` the Potency was “inactive”. With `CC(=O)c1sc(C)nc1C` the Potency was “inactive”.
